Screening data: PubChem BioAssay, several laboratories
Hsp90 inh: displaces geldanamycin probe from tumor Hsp90; P07900; NCI-N417 lysate Hsp90, Cy3B-geldanamycin FP displacement; inhibition, % at 30 µM; actives 0.35% (n = 64,000);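 active means inhibition above 50%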;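 further: 0% = tracer plus lysate wells and 100% = tracer alone without lysate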
Cdc25B block: human M-phase inducer phosphatase 2 inhibition. actives 0.1% (n = 65,000). recombinant Cdc25B, OMFP fluorescence Ex485/Em525. P30305. AID 368. inhibition, %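 (compounds tested at 10 µM final in the well)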; in the data active means inhibition above about 50%
Target sequence (P30305 whole entry, looked up): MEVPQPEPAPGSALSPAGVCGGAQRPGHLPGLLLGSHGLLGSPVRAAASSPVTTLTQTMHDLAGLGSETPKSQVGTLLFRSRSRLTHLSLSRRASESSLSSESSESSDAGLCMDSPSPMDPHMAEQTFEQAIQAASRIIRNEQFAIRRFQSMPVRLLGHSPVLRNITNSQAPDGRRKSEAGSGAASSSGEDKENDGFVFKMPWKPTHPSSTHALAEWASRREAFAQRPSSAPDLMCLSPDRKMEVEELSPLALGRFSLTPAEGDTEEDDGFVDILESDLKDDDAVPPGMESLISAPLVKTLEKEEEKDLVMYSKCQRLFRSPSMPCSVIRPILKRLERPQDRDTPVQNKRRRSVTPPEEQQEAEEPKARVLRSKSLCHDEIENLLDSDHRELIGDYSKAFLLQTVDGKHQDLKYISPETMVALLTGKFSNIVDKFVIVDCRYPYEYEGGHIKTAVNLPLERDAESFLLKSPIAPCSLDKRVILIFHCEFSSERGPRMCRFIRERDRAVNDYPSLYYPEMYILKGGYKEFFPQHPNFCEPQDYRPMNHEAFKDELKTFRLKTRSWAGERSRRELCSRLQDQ
MKP-1 inh: blocks human MKP-1 phosphatase activity; inhibition, %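 (compounds tested at a single concentration somewhere between 10 and 100 µM)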; actives 0.15% (n = 65,000); recombinant MKP-1, OMFP hydrolysis fluorescence; AID 374;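 active means inhibition above about 50%, limit read from the data; inconclusive means inhibition over screen mean plus 3 SD, below that limit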;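 further: 0% = DMSO max control wells and 100% = wells with enzyme stopped by NaOH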
BAP1 inh: inhibitors of human BAP1 deubiquitinase; calls only at 20 µM; recombinant BAP1, Ub-AMC hydrolysis fluorescence kinetic; stronger effect = lower value; AID 436; actives 0.48% (n = 72,000);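 active means activity remaining at or below 50% of control, provided the compound also passes the data quality filters; inactive means the rest, including low values that fail the filters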;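 further: 100% = DMSO wells rate and 0% = substrate alone blank rate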
Redox H2O2 0p5DTT: counter-screen for Cdc25B probes: redox cycling H2O2 in 0.5 mM DTT; shares compounds with Cdc25B block; cell-free redox cycling H2O2 generation; EC50, µM; actives 50% (n = 30); AID 682; in the data active means EC50 below about 30 µM
Redox 1 DTT: counter-screen for Cdc25B probes: redox cycling H2O2 in 1 mM DTT | 30 tested, under 10 active | shares compounds with Cdc25B block | cell-free redox cycling H2O2 generation | EC50, µM; in the data active means EC50 below about 50 µM
Redox H2O2: counter-screen for MKP-1 and MKP-3 probes: redox cycling H2O2 generation; shares compounds with MKP-1 inh; DTT, phenol red/HRP; EC50, µM; 60 tested, under 10 active; AID 672; call rule not given here
BAP1 inh conf: BAP1 (human) enzyme inhibition, confirmed | shares compounds with BAP1 inh | purified BAP1, Ub-ethyl ester hydrolysis, HPLC; stronger effect = lower value | % of control activity, % at 20 µM | actives 8% (n = 310);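 active means percent of control activity at or below 60%; inconclusive means HPLC trace unusable from injection failure or solvent front hiding peaks; inactive means the rest, plus ubiquitin peak ratio over a set limit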
* = called active by the depositor; i = inactive; ? = inconclusive; / = no result shown; + = active, no number. This is a sample that favours compounds with a hit; in the whole collection about 1% have one here.

SMILES	Hsp90 inh	Cdc25B block	MKP-1 inh	BAP1 inh	Redox H2O2	others
Cc1cccc(N2CCN(C(=O)CCn3c(=O)[nH]c4ccccc4c3=O)CC2)c1C	-0.7	-25.4	19.4	i	/
O=[N+]([O-])c1ccc(C=Nc2ccccc2)cc1	/	/	/	i	/
CCOc1ccc(-c2nc(-c3ccccc3C)no2)cc1	1.1	3.9	-4.5	+	/	BAP1 inh conf=102.4
Cc1ccc(C2CC(C(F)(F)F)n3nc(C(=O)N4CCN(c5ccccc5)CC4)c(Cl)c3N2)cc1 (centres undefined)	/	/	/	i	/
Cc1cccc(N2CCN(C(=O)Cc3c(C(=O)O)[nH]c4ccc(Cl)cc34)CC2)c1C	-3.8	1.5	52.6*	i	>50
O=C(Nc1cccc(-c2nc3ccccc3o2)c1)c1cccc(I)c1	/	/	/	i	/
CCOc1cc(S(=O)(=O)N2CCC(Cc3ccccc3)CC2)c(OCC)cc1-n1cnnn1	0.1	-29.6	-1.4	+	/	BAP1 inh conf=88.6
CCOc1ccc2c(c1)sc(=NC(=O)c1ccc(S(=O)(=O)N3CC(C)CC(C)C3)cc1)n2C (centres undefined)	/	/	/	i	/
Cc1nnc(NC(=O)c2ccccc2[N+](=O)[O-])s1	/	/	/	i	/
Cn1cc(/C=N/n2cnc3scc(-c4ccccc4)c3c2=O)c2ccccc21	-6.4	6.0	14.2	+	/	BAP1 inh conf=91.1
COc1ccc2nc(C(=O)O)sc2c1	/	/	/	i	/
Cc1c(N=c2c(=O)c3ccccc3c2=O)c(=O)n(-c2ccccc2)n1C	80.0*	98.4*	88.2*	i	>50	Redox H2O2 0p5DTT=13.2*;Redox 1 DTT=41.4*
Cc1ccc2c(c1)C1C=CCC1C(C(=O)O)N2 (centres undefined)	-24.6	51.4*	20.0	i	/	Redox H2O2 0p5DTT=>50;Redox 1 DTT=>50
COCCn1nnnc1C(c1cc2ccc(C)cc2[nH]c1=O)N(Cc1ccco1)Cc1cccs1 (centres undefined)	-5.0	-4.9	29.9	+	/	BAP1 inh conf=125.9
O=C(Nc1ccc2oc(-c3ccc4ccccc4c3)nc2c1)c1ccc(Cl)c([N+](=O)[O-])c1	/	/	/	i	/
COc1ccc2noc3c2c1C(=O)c1ccccc1-3	38.8	96.6*	79.2*	i	>50	Redox H2O2 0p5DTT=26.8*;Redox 1 DTT=>50
CCOc1cc(/C=C(/C#N)c2ccc(F)cc2)ccc1OCc1ccc(C(=O)O)o1	-8.9	-4.0	53.8*	/	>50
Cc1ccc(NS(=O)(=O)c2cc(C(=O)O)ccc2Br)cc1	/	/	/	i	/
O=C1Nc2ccccc2SC(c2ccccc2)C1O (centres undefined)	-0.1	20.8	57.8*	/	>50
[O-]/[N+](=C/c1ccc(F)cc1)c1ccccc1	5.8	47.7	82.1*	i	>50
O=C(O)c1ccc([N+](=O)[O-])c2c1NC(C(=O)O)C1CC=CC21 (centres undefined)	/	/	/	i	/
CCOC(=O)c1c(NC(=O)c2ccc(-n3cnnn3)cc2)sc2c1CCCC2	-3.0	5.5	38.8	+	/	BAP1 inh conf=120.8
O=C1CC(c2ccco2)CC2=C1C(c1ccco1)Nc1ccccc1N2 (centres undefined)	/	/	/	i	/
O=C(Nc1ccccc1)c1ccc2nc(-c3ccco3)c(-c3ccco3)nc2c1	-20.1	44.7	59.3*	/	>50
N#Cc1c(NC(=O)c2ccc(Br)o2)n(-c2ccccc2)c2nc3ccccc3nc12	43.9	8.4	22.7	i	>50
SMILES	Hsp90 inh	Cdc25B block	MKP-1 inh	BAP1 inh	Redox H2O2	others
CCOc1cc(C2Nc3cc(C)c(C)cc3NC3=C2C(=O)CC(C)(C)C3)cc(Br)c1OC (centres undefined)	/	/	/	i	/
CC(=O)Nc1cc(OC(C)=O)c2nonc2c1OC(C)=O	91.1*	100.4*	-17.0	i	/	Redox H2O2 0p5DTT=3.89*;Redox 1 DTT=13.6*
Clc1ccc(C2Nc3ccccc3-n3cccc32)cc1 (centres undefined)	-1.4	-13.3	-16.3	+	/	BAP1 inh conf=93.0
O=C1C(C2=C(O)c3ccccc3C2=O)=Nc2ccccc21	57.5*	23.3	91.2*	i	>50
COC(=O)c1ccccc1NC(=O)CN1C(=O)C2CCCN2c2ncc(Cl)cc21 (centres undefined)	-19.1	4.7	50.2*	/	>50
CS(=O)(=O)N(CC(=O)Nc1ccc2c(c1)OCCO2)Cc1ccccc1	-0.7	-1.4	0.1	i	/
[O-]/[N+](=C\c1ccncc1)c1ccccc1	26.1	63.9*	64.0*	i	i	Redox H2O2 0p5DTT=>50;Redox 1 DTT=>50
Cc1c(N=CC=Nc2c(C)n(C)n(-c3ccccc3)c2=O)c(=O)n(-c2ccccc2)n1C	-3.3	0.9	6.1	i	/
O=C1c2ccccc2-c2onc3ccc(NCCCn4ccnc4)c1c23	139.9*	6.3	25.4	i	>50
O=C(Cn1c2ccccc2c(=O)c2ccccc21)Nc1ccc2c(c1)OCCO2	/	/	/	i	/
COc1ccc2nc(NC(=O)CCc3nc(-c4ccccc4F)no3)sc2c1	1.6	-3.9	27.5	+	/	BAP1 inh conf=39.6*
COc1ccc(-c2cc3nc(C4CCN(C(=O)OC(C)(C)C)CC4)c(C(=O)O)cn3n2)cc1	-0.1	-4.2	64.6*	i	>50
Nc1cccc2cnccc12	63.3*	81.3*	6.4	i	/	Redox H2O2 0p5DTT=>50;Redox 1 DTT=>50
COc1ccccc1N1CCN(C(=O)CSc2nc(-c3ccco3)cc(C(F)(F)F)n2)CC1	-2.5	-12.8	29.4	+	/	BAP1 inh conf=108.7
COC(=O)c1oc2ccc(Br)cc2c1NC(=O)c1ccccc1	0.2	15.4	17.1	i	/
Cc1cc(Nc2ccc(Cl)cc2)c2ccc3ccccc3c2n1	/	/	/	i	/
O=C(Nc1ccc(OCc2ccccc2)cc1)C1c2ccccc2Oc2ccccc21	/	/	/	i	/
Cc1ccc(-c2cc(C(F)F)n3ncc(C(=O)NCc4ccco4)c3n2)cc1	-0.2	10.1	16.5	/	/
O=C1c2ccccc2-c2onc3ccc(Sc4ccccc4)c1c23	/	/	/	i	/
COc1cccc2c1NC(C(=O)O)C1CC=CC21 (centres undefined)	-26.3	50.9*	42.2	/	/	Redox H2O2 0p5DTT=>50;Redox 1 DTT=>50
CC1=C(C(=O)OCCC(C)C)C(c2cc3c(cc2Br)OCO3)NC(=O)N1 (centres undefined)	/	/	/	i	/
Cc1ccc(OCc2nn3c(-c4ccco4)nnc3s2)cc1	-0.8	2.9	-3.6	i	/
CCCc1ccc(Oc2c(C)oc3cc(OCC)ccc3c2=O)cc1	/	/	/	i	/
O=c1oc(-c2cccs2)nc2sc3c(c12)CCCCC3	-3.0	-11.4	12.8	i	/
Cc1ccc(C)n1-c1cccc(C(=O)O)c1	-0.4	21.0	50.2*	/	>50
[O-]/[N+](=C\c1ccc(OC(F)F)cc1)c1ccccc1	1.6	72.8*	64.9*	i	>50	Redox H2O2 0p5DTT=>50;Redox 1 DTT=>50
Cc1ccc(/C=C/C2=Cc3c(sc(NC(=O)CSc4n[nH]c(N)n4)c3C#N)C(C)(C)C2)o1	-20.6	33.7	68.7*	/	>50
Cc1ccc(-c2csc(NC(=O)c3ccno3)n2)cc1	-12.9	23.5	53.1*	/	>50
